Molecules are shown by their SMILES. Inconclusive results are not listed. Where a call stands in place of a potency, no number is given. The source made the active and inactive calls. Calls follow the shape of the full dose curve.

A short description of the assay: qHTS assay for small molecules that induce genotoxicity in human embryonic kidney cells expressing luciferase-tagged ATAD5 - cell viability (AID 651634). Also: nearly all actives have a fitted effect of over 25% in size. Particulars: HEK293T ATAD5-luc cells viability, CellTiter-Fluor, 15.5 h; series mostly up to 83.3 µM. From the text: National Center for Advancing Translational Sciences [NCATS]
NIH Chemical Genomics Center [NCGC]
U.S. Environmental Protection Agency [EPA]
National Institutes of Environmental Health Sciences [NIEHS]
National Toxicology Program [NTP]
U.S. Food and Drug Administration [FDA]
Enhanced Level of Genome Instability Gene 1 (ELG1; human ATAD5) protein levels increase in response to various types of DNA damage. Using a luciferase reporter-gene tagged with ElG1, a cell-based assay [developed by Kyungjae Myung, NHGRI, NIH] was used to measure the induction of ATAD5 in human embryonic kidney cells (HEK293T). So, increase in luciferase activity can be used to identify the compounds that cause genetic stress. In addition to genotoxicity, these cells were also used to test for cytotoxicity by measuring the protease activity within live cells.
Tox21 Assay Protocol Summary:
For cytotoxicity screening, 2,000 cells in 5 uL/well were dispensed into white, solid-bottom 1536-well plates using a Multidrop Combi (Thermo Scientific) dispenser. Following transfer of 23 nL compound or DMSO vehicle by a pin tool, the plates were incubated 15.5 hr at 37C and 5% CO2. 1 ul CellTiter-Fluor reagent (Promega, Madison, WI) was then added to each plate and following 30 min incubation at 37C, fluorescence intensity was quantified on a ViewLux CCD-based plate reader.
Regarding `N#CCc1cccc(C(F)(F)F)c1`, the Potency entry is “inactive”.

With `Cc1ncsc1CCO`, the Potency entry was “inactive”.

Consider `CC(C)(C)c1cc(CO)cc(C(C)(C)C)c1O`, for which the Potency entry is “inactive”.

As to `CCOC(=O)C1=NN(c2ccccc2)C(=O)C1`, the Potency entry is “inactive”.

Turning to `CC(C)c1cccc(C(C)C)c1NC(=O)NS(=O)(=O)c1cc(C(C)(C)O)co1`, the Potency result was “inactive”.

Turning to `C=C(C)C(=O)OCCOc1ccccc1`, the Potency entry was “inactive”.

As to `CC1(C)[C@H]2CC[C@]1(C)[C@H](O)C2`, the Potency result was “inactive”.

For the molecule `CCC(=O)OC(C)(C)C1CC=C(C)CC1` (stereo not given), the Potency result is “inactive”.

Take `O=C(O)c1cccc(N(Cc2cccnc2)c2ccc(OC(F)F)c(OC(F)F)c2)c1`: the Potency result is “inactive”.

In the case of `O=C(O)[C@@H]1[C@H]2C[C@H]3c4[nH]c5ccccc5c4CCN3C[C@@H]2CC[C@@H]1O`, the Potency entry was “inactive”.

For `CN1CCC(OC(c2ccccc2)c2ccccc2)CC1`, the Potency entry was “inactive”.

In the case of `CC(=O)SCc1ccco1`, the Potency entry was “inactive”.

For `CC(C)NCC(O)c1cc(O)cc(O)c1` (stereo not given), the Potency entry is “inactive”.

For the molecule `NCCCOCCOCCOCCCN`, the Potency entry was “inactive”.

Take `CCCCCCCCCC(=O)OCC`: the Potency entry was “inactive”.

With `COCCOCCOCCOCCOC`, the Potency entry was “inactive”.

As for `COCCO`, the Potency result was “inactive”.

As for `COC(=O)CSc1cc(N=c2sc(=O)n3n2CCCC3)c(F)cc1Cl`, the Potency result is “inactive”.

For `O=S1(=O)c2cccc3cccc(c23)N1CCCN1CCN(c2ccc(F)cc2)CC1`, the Potency entry is “inactive”.

As to `CN1CCN(C2=Nc3ccccc3Sc3ccc(Cl)cc32)CC1`, the Potency entry is “inactive”.

Regarding `CCCC(C)C`, the Potency entry is “inactive”.

Turning to `O=C1CCCCCO1`, the Potency result is “inactive”.

Regarding `O=C(O)Cn1c(C(=O)Nc2nc(-c3ccccc3Cl)cs2)cc2ccccc21`, the Potency entry was “inactive”.

Take `C=CCCCCCC`: the Potency entry is “inactive”.

Turning to `CC(=O)CC(=O)c1ccccc1`, the Potency result was “inactive”.

`CCOC(=O)[C@H](CCc1ccccc1)N[C@H]1CCc2ccccc2N(CC(=O)O)C1=O`: the Potency result was “inactive”.

Consider `O=C(O)COC(=O)Cc1ccccc1Nc1c(Cl)cccc1Cl`, for which the Potency result was “inactive”.

In the case of `O=C1[C@H](CC[C@H](O)c2ccc(F)cc2)[C@@H](c2ccc(O)cc2)N1c1ccc(F)cc1`, the Potency result is “inactive”.

Regarding `O=C=NC1CCC(CC2CCC(N=C=O)CC2)CC1` (stereo not given), the Potency entry was “inactive”.

On to `Oc1ccc(Cc2ccccc2)cc1`, for which the Potency entry is “inactive”.

Consider `C[Si](C)O[Si](C)(C)O[Si](C)(C)O[Si](C)C`, for which the Potency result was “inactive”.

Regarding `CCCC[C@H]1CN(CC2CCOCC2)C(=O)OC12CCN(C1(C)CCN(C(=O)c3c(C)ncnc3C)CC1)CC2`, the Potency entry was “inactive”.

Take `O=C(Cl)c1c(Cl)cccc1Cl`: the Potency result was “inactive”.

For the molecule `CCOC(=O)CC(C)C`, the Potency result is “inactive”.

Take `Cn1sccc1=O`: the Potency result was “inactive”.

Consider `COc1ccccc1OC(=O)Oc1ccccc1OC`, for which the Potency result was “inactive”.

For `CN1CCC[C@@H]1c1cccnc1`, the Potency entry was “inactive”.

Turning to `Oc1ccc(O)c2c(O)cccc12`, the Potency entry is “inactive”.

Turning to `S=C(S)NCCNC(=S)S`, the Potency result was “inactive”.

On to `CC(=O)O[C@H]1C[C@@H]2CC[C@@H]3[C@H](CC[C@@]4(C)[C@H]3C[C@H]([N+]3(C)CCCCC3)[C@@H]4OC(C)=O)[C@@]2(C)C[C@@H]1N1CCCCC1`, for which the Potency entry was “inactive”.
